Screening results as filed in PubChem BioAssay.
Only a selection was taken, and hits are over-represented in it overall.
NTMT1 inh – inhibitors of human N-terminal methyltransferase NTMT1; Q9BV86; NTMT1 MTase-Glo SAH luminescence, purified enzyme; Potency, µM (top dose mostly 114 µM), usual class: inhibitors; 59,000 compounds, 2.5% hits; AID 1645870; further: nearly all actives have a fitted effect of over 65% in size
GALC G270D act – galactocerebrosidase G270D activity enhancement, cell-based | P54803 | 145M-Twi-hGALC-G270D cells (Twitcher mouse brain line with human GALC G270D), HMU-beta-Gal fluorescence, 48 h | Potency, µM (top dose mostly 57.5 µM), usual class: activators | 45,000 compounds, 0.1% hits; further: nearly all actives have a fitted effect of over 65% in size
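Mutant human GALC (G270D), stably expressed in a Twitcher mouse brain cell line lacking endogenous GALC, is measured in live-treated cells via 6-hexadecanoylamino-4-methylumbelliferyl-β-galactoside hydrolysis (0.1 mM final, pH 5.2) with fluorescent detection.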
FH mod – Identification of activators of human fumarate hydratase by quantitative high-throughput screening; Fumarate hydratase, mitochondrial (Homo sapiens), P07954; FH coupled MDH/diaphorase resazurin fluorescence, 15 min; Potency, µM (titrated, usually from 79.9 µM), hits mostly inhibitors; 54,000 compounds, 0.22% hits; AID 1347055, 2019; further: the screen sought activators but most active calls are inhibition curves; nearly all actives have a fitted effect of over 45% in size
Target sequence (P07954 whole entry, looked up): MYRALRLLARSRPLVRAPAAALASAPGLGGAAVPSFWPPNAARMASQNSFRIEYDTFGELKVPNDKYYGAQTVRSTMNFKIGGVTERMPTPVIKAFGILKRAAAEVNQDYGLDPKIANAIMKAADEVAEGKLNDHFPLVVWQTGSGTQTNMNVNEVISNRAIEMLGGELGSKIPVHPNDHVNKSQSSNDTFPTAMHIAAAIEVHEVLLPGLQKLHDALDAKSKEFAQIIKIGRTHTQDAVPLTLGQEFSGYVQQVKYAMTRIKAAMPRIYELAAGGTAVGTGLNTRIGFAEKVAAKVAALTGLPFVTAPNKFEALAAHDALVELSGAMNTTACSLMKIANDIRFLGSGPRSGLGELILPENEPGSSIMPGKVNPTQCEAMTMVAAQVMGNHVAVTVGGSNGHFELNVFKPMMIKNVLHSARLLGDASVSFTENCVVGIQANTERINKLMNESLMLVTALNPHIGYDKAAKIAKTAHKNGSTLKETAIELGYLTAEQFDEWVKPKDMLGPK
Sfp qHTS opt – inhibits purified B. subtilis Sfp PPTase; shares compounds with NTMT1 inh; purified Sfp PPTase enzyme activity, qHTS; Potency, µM (top dose mostly 114 µM), hits mostly inhibitors; 230 compounds, 78% hits
HM489 growth – Sfp PPTase inhibitors: growth inhibition of B. subtilis HM489 | 220 compounds, 50% hits | shares compounds with NTMT1 inh | Potency, µM (top dose mostly 114 µM), most hits filed as inhibitors | B. subtilis HM489 (acpS-) growth, BacTiter-Glo, 5 h | AID 540353
Sfp PPTase gel – Sfp PPTase inhibition, gel-based detection; AID 540355; shares compounds with NTMT1 inh; Potency, µM (top dose mostly 250 µM), actives largely listed as inhibitors; purified Sfp PPTase, gel-based product detection; 220 compounds, 54% hits
Sfp inh gel – Sfp phosphopantetheinyl transferase inhibition, gel detection. shares compounds with NTMT1 inh. purified Sfp PPTase, gel-based product detection. Potency, µM (titrated, usually from 250 µM), usual class: inhibitors. 45 compounds, 90% hits. AID 602362
Sfp inh SAR2 – inhibitors of Bacillus subtilis Sfp PPTase, SAR round 2 | shares compounds with NTMT1 inh | purified Sfp enzyme, PPTase activity, qHTS | Potency, µM (doses to about 57.1 µM), hits mostly inhibitors | 230 compounds, 87% hits | AID 602370
hGST A1-1 inh – hGST A1-1 enzyme inhibition, Sfp SAR counter-screen; shares compounds with NTMT1 inh; AID 602391; Potency, µM (series often up to 114 µM), usual class: inhibitors; 55 tested, under 10 active; hGST A1-1 enzyme activity counter-screen, qHTS
HSD17B4 counter – HSD17B4 (human) inhibition, HPGD counter-screen. shares compounds with NTMT1 inh. purified HSD17B4, estradiol/NAD+, NADH fluorescence. Potency, µM (series often up to 57.1 µM), hits mostly inhibitors. 230 compounds, 10% hits
ALDH1A1 inh – inhibits human ALDH1A1, off-target for HPGD inhibitors. shares compounds with NTMT1 inh. recombinant ALDH1A1, NADH fluorescence, propionaldehyde/NAD+. Potency, µM (top dose mostly 57.1 µM), most hits filed as inhibitors. 230 compounds, 93% hits. AID 743195
NNMT inh – blocks human NNMT methyltransferase | shares compounds with NTMT1 inh | NNMT MTase-Glo luminescence, SAH detection | Potency, µM (doses to about 57.1 µM), most hits filed as inhibitors | 120 compounds, 10% hits
Large screens that a line does not name were inactive (follow-up assays come after a bar, where shown). The call rests on the fitted dose curve; in most records, active means well fitted curve in the direction sought with a large enough effect; inconclusive means small, poorly fitted or top-dose-only effect, or another doubt; inactive means no such curve, though single readings can be large; an effect the other way counts as inactive or inconclusive.

COc1cc(O)c(C(CC(=O)N2CC(C)CC(C)C2)c2ccc(C)cc2)c(OC)c1 (stereo unspecified)	none (no result: GALC G270D act, FH mod)
Cc1cc(C)nc(NC(=S)N2CCN(c3ccc(N4CCCC4)nn3)CC2)c1	NTMT1 inh inconclusive (no result: GALC G270D act, FH mod) | Sfp qHTS opt inconclusive | HM489 growth inconclusive | Sfp PPTase gel 13µM | Sfp inh SAR2 5.8µM | HSD17B4 counter 27µM | ALDH1A1 inh 19µM
CCCn1c(=N)c(C(=O)NC2CCCC2)cc2c(=O)n3cccc(C)c3nc21	none
Cc1ccc(S(=O)(=O)Nc2ccccc2C(=O)Nc2ccc(-c3ccccc3)cc2)cc1	none (no result: GALC G270D act, FH mod)
COc1ccc(C2Nc3ccccc3C(=O)N2CCO)cc1COc1c(C)cc(NC(C)=O)cc1C (stereo unspecified)	none (no result: GALC G270D act, FH mod)
COc1cc2nc(-c3cc(F)ccc3O)nc(N[C@@H]3CNC[C@@H]3C(C)(C)O)c2cc1OC	NTMT1 inh inconclusive (no result: GALC G270D act)
Cc1ccnc(NC(=S)N[C@H]2CCN(c3cccc(C(F)(F)F)c3)C2)c1	none (no result: GALC G270D act, FH mod) | Sfp qHTS opt inactive | HM489 growth inconclusive | Sfp PPTase gel inconclusive | Sfp inh SAR2 inconclusive | HSD17B4 counter inactive | ALDH1A1 inh 22µM
N#Cc1ccc(-c2ccc(CNc3ccc(N4CCOCC4)cc3)cn2)cc1	none (no result: GALC G270D act, FH mod)
COc1ccc(N2CCN(C(=S)Nc3cc(C)ccn3)CC2)cc1	NTMT1 inh 50µM (no result: GALC G270D act, FH mod) | Sfp qHTS opt 12µM | HM489 growth 33µM | Sfp PPTase gel inactive | Sfp inh SAR2 10µM | HSD17B4 counter inactive | ALDH1A1 inh 6.8µM
CCOc1ccc(Nc2c(S(=O)(=O)c3ccccc3)cnc3ccc(F)cc23)cc1	none
O=C1NC(=O)[C@@H](c2c[nH]c3ccccc23)[C@H]1c1cn2c3c(cccc13)CCC2	none (no result: GALC G270D act, FH mod)
CC(C)c1ccc(C2NC(=O)c3c(sc4c3CCN(C)C4)N2)cc1 (stereo unspecified)	none
O=[S+]([O-])(Nc1nccs1)c1ccc(NCc2cc(Cl)cc(Br)c2O)cc1	none (no result: GALC G270D act, FH mod)
O=C1CCCC2=C1C(c1[nH]ncc1Cl)N=C(Nc1nc3cc(Br)ccc3o1)N2 (stereo unspecified)	none (no result: GALC G270D act, FH mod)
Cc1oc2ncn(C)c(=O)c2c1C(=O)N1CCN(c2cccc(C(F)(F)F)c2)CC1	none
CN1C(=O)c2ccccc2-n2c(nc3ccccc3c2=O)[C@@]12O[C@H]2c1ccccc1	none (no result: GALC G270D act)
CCn1c2ccccc2c2cc(Nc3ccnc(NCCCN4CCOCC4)n3)ccc21	NTMT1 inh inconclusive (no result: GALC G270D act)
FC(F)(F)c1cccc(N2CCN(C(=S)Nc3ncnc4ccccc34)CC2)c1	NTMT1 inh inconclusive (no result: GALC G270D act, FH mod) | Sfp qHTS opt inconclusive | HM489 growth 5.9µM | Sfp PPTase gel inconclusive | Sfp inh SAR2 9.1µM | HSD17B4 counter inconclusive | ALDH1A1 inh 6.8µM
CC/C(=C(\c1ccc(O)cc1)c1ccc(OCCNC)cc1)c1ccccc1	NTMT1 inh 22µM (no result: GALC G270D act) | NNMT inh inconclusive
CCOc1cc2ncc(C#N)c(Nc3ccc(F)c(Cl)c3)c2cc1NC(=O)/C=C/CN(C)C	NTMT1 inh 1.12µM (no result: GALC G270D act) | NNMT inh 15.8µM
